Sa ugtP lethal = growth inhibition of ugtP-null S. aureus, primary screen, RN4220 ugtP deletion, OD600; 16 h; growth inhibition, % (no concentration beside the values); 0.54% of 330,000 active; AID 1259309, 2017; in the data active = growth inhibition above about 68%
PriA SSB inh = inhibitors of Klebsiella pneumoniae PriA binding to SSB C-terminal tail, primary screen, biochemical, AlphaScreen; PriA–SSB C-terminal tail interaction (Klebsiella pneumoniae); AlphaScreen SSBct-PriA binding, biotinylated peptide; inhibition, % at 33 µM; 0.6% of 430,000 active; AID 1272365, 2023; in the data active = inhibition mostly above about 37%, no sharp cut-off; inactive = mostly below about 20%
BJeLR lethal = MLPCN primary cell-based screen for lethality selective to Ras in HRASV12 cells; AID 1554, 2009; inhibition, % (no concentration beside the values); BJeLR (HRASV12) viability, CellTiter-Glo ATP luminescence, 48 h; 0.17% of 300,000 active; in the data active = inhibition above about 50%
RN4220 kill = growth inhibition of S. aureus RN4220, primary screen, OD600; 16 h; inhibition, % (test concentration not listed); 0.33% of 330,000 active; in the data active = inhibition above about 85%
MazF activator = activators of E. coli MazEF toxin-antitoxin RNase, primary screen, biochemical, fluorescence, uHTS; FAM/BHQ RNA-DNA oligo cleavage fluorescence, 5 h; 0.32% of 350,000 active; activation, % at 20 µM; in the data active = activation above about 50%
Target sequence (P0AE70 whole entry, looked up): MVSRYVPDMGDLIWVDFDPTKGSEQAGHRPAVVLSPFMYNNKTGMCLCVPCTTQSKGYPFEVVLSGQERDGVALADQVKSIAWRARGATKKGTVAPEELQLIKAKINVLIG
A number is an active result; - = inactive; . = no result given; + = active, no number; ! = a repeat was not active. Compounds with a hit are over-represented: about 1.2% of the library has one in this group of screens.

SMILES	Sa ugtP lethal	PriA SSB inh	BJeLR lethal	RN4220 kill	MazF activator
CN(C)S(=O)(=O)c1ccc(Cl)c(C(=O)Nc2ccccc2[N+](=O)[O-])c1	-	-	-	-	-
Cc1oc(-c2ccccc2)nc1C(=O)OCC(=O)NC(C)c1ccccc1 (stereo unspecified)	-	-	.	-	-
O=[N+]([O-])c1cccnc1Sc1ccc(F)cc1	-	42.4	-	-	-
Cc1cc(S(=O)(=O)Nc2cccnc2)c(Cl)cc1Cl	-	-	-	-	-
CC(=O)c1ccc(N2CCN(C(=O)c3cc(-c4ccc5c(c4)OCO5)nc4ccccc34)CC2)cc1	101	-	-	-	-
Cc1cccc(NS(=O)(=O)c2ccc(C)c(C(=O)NC3CCN(Cc4ccccc4)CC3)c2)c1	-	47	.	-	-
CN(C)c1ccc(/C=C/c2cc[n+](C)c3ccccc23)cc1	.	-	.	.	-
FCCCOc1ccc(C=NOCc2ccc(Cl)cc2)cc1	85	-	.	-	.
O=C(CF)NC(Nc1cccc2cccnc12)C(Cl)(Cl)Cl (stereo unspecified)	-	73	-	-	-
CS(=O)(=O)c1ccc(-c2nnc(NC(=O)c3cc(Cl)ccc3Cl)o2)cc1	.	-	.	.	.
Cc1cc(NN=Cc2ccc(O)cc2)c2cccc(C)c2n1	-	-	.	-	.
COc1ccc(NC(=O)CCCN2C(=O)CN(C)C2=O)c(OC)c1	-	56.9	.	-	-
Cc1ccc(S(=O)(=O)NCCCCC(NC(=O)OC(C)(C)C)C(=O)O)cc1 (stereo unspecified) (tested in a mixture with another compound)	-	.	-	-	-
CCOc1ccc(Br)cc1/C=C/C(=O)Nc1ccc2c(c1)OCO2	.	-	.	.	.
O=C(/C=C/c1ccc(Br)o1)NCc1ccccc1	-	-	-	-	-
COc1ccccc1C1c2ccc3ccccc3c2Oc2ncn(CCN(C)C)c(=N)c21 (stereo unspecified)	-	-	-	-	-
COc1ccccc1NC(=S)NC(=O)/C=C/c1cccs1	+	-	-	-	-
CCOC(=O)c1csc(NC(=O)COc2ccc(Cl)cc2Cl)n1	-	-	-	-	-
Cc1c(/C=N/n2cnnc2)c2ccccc2n1CCOc1ccc(Cl)cc1	.	.	-	.	113.0
Cc1oc2c(c1C(=O)c1ccccc1)C(=O)C(=O)c1ccccc1-2	94	-	-	100	-
COc1ccccc1NC(=O)COC(=O)/C=C/c1cccs1	-	-	.	-	-
CCN(C(=O)COC(=O)Cn1c(=O)oc2ccccc21)c1c(N)n(Cc2ccccc2)c(=O)[nH]c1=O	-	-	.	-	-
CN1CCN(C(CNC(=O)C(=O)Nc2ccc3c(c2)OCO3)c2ccc(F)cc2)CC1 (stereo unspecified)	-	-	-	-	-
O=C(O)c1cc(C(=O)O)cc(-c2ccc(/C=c3/sc4nc5ccccc5n4c3=O)o2)c1	.	.	.	.	-
C=CCNc1nc(Cl)nc(Nc2ccc(OC)cc2OC)n1	-	-	-	-	-
SMILES	Sa ugtP lethal	PriA SSB inh	BJeLR lethal	RN4220 kill	MazF activator
Cc1ccc2c(c1)c1nc3ccccc3nc1n2C	-	-	-	-	222
O=C(Nc1ccc2sccc2c1)c1ccc([N+](=O)[O-])s1	.	46	.	.	.
CCC(C)(C)c1ccc(OCCCC[n+]2cccc(C)c2C)c(C(C)(C)CC)c1	100.5	-	57.2	100.8	-
CCCOC1CCCN(C(=O)CCc2nnc(Cc3cccc(C)c3)o2)C1 (stereo unspecified)	-	-	-	-	-
O=c1cc(O)c2ncccc2[nH]1	.	129	.	.	.
O=C(O)c1cc(Br)ccn1	-	100	-	-	-
O=C(CSc1nc(-c2ccccc2)c(-c2ccccc2)[nH]1)NCc1ccco1	-	41.5	-	-	-
O=CC1=C(N2CCOCC2)/C(=C\c2ccccc2)CC1	-	-	-	-	-
COc1cc(OC)c(-c2sc(Nc3ccccc3)n[n+]2-c2ccc(F)cc2)cc1OC	-	-	-	-	-
COC(=O)c1cccc2c1-c1ccccc1C2=NO	-	-	.	-	.
Clc1cc2cccnc2c2ncccc12	-	99.3	.	-	-
CC(C)OC(=O)c1cc2c(=O)[nH]c(C(Cl)(Cl)Cl)nc2o1	86.7	-	-	91.9	-
O=C(CSc1nc(-c2ccco2)cc(C(F)(F)F)n1)N1CCOCC1	.	-	.	.	.
Cc1oc2c(c1C(=O)O)C(=O)c1ccccc1C2=O	-	-	-	-	-
CC1CCN(c2nc(-c3ccccc3)cc(C(F)(F)F)n2)CC1	87.5	-	-	-	-
O=C(/C=C/c1ccc(Br)o1)/C=C/c1ccc(Br)o1	.	39	.	.	.
O=C(Nc1ccccc1)ON=C1c2ccccc2-c2ccccc21	-	-	-	-	-
CCN(CC)S(=O)(=O)c1cccc(NC(=O)CN(C)Cc2cccc(OC)c2)c1	-	-	-	-	-
O=C(CN(C(=O)c1csnn1)c1ccc(F)c(Cl)c1)NCc1ccc2c(c1)OCO2	-	-	-	-	-
O=C(O)c1ccc(NN=C/C=C/c2ccccc2[N+](=O)[O-])cc1	-	-	.	-	.
Oc1ccc(C=NNc2nc(-c3ccccc3F)nc3ccccc23)c(O)c1	.	-	.	.	.
Cc1ccc([N+](=O)[O-])cc1S(=O)(=O)Nc1ccc(-c2cn3c(n2)SCC3)cc1	.	39.0	.	.	.
COc1cccc2sc(N(CCCN(C)C)C(=O)c3ccc(S(=O)(=O)N4CCCc5ccccc54)cc3)nc12	-	20.0!	-	-	-
Nc1ccccc1Nc1cc(-c2cccc(Cl)c2)nn1-c1ccccc1	-	58	-	-	-
Cc1nc(N)nc(N)c1/C=C/C(C)(C)c1ccc(Cl)cc1	100	-	69	99	-
SMILES	Sa ugtP lethal	PriA SSB inh	BJeLR lethal	RN4220 kill	MazF activator
COc1ccc(CN(C)C(=O)c2ccc(NS(=O)(=O)c3ccc(F)cc3)cc2)c(OC)c1	90.1	-	-	-	-
CCOC(=O)c1sc2c(c1C)c(=O)c(C(=O)OCC)cn2CC	-	-	-	-	-
CCN(CC)c1ccc(CNc2nnnn2C)cc1	-	-	-	-	-
O=C(CSc1nnc2scc(-c3ccccc3)n12)c1ccc2c(c1)OCCO2	-	-	-	-	55
CCCCCc1cc(=O)oc2c(C(CCN3CCCC3)c3ccc(N(C)C)cc3)c(OC)cc(OC)c12 (stereo unspecified)	-	50	-	-	-
CCN1/C(=C\C=C\c2sc3ccccc3[n+]2CC)Sc2ccccc21	.	55.8	.	.	.
COc1cc(OC)c([C@H]2C=C(C)[C@H]3C[C@@H]2C3(C)C)c(OC)c1	94.1	-	-	-	-
CSCCC(NC(=O)c1ccco1)C(=O)NNC(=O)c1n[nH]c(=O)c2ccccc12 (stereo unspecified)	-	-	.	-	-
CCCCCCCC(=O)N1CCN(c2cc3c(cc2F)c(=O)c(C(=O)O)cn3CC)CC1	99	-	-	95	-
